This is an account of results in PubChem BioAssay (NCI).

A short description of assay [1]: NCI Yeast Anticancer Drug Screen. Data for the rad50 strain (AID 155).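 Also: 0% = growth of vehicle-only cultures of the same strain.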 The note with it: S. cerevisiae rad50 strain growth inhibition, stronger effect = higher value. The gist of the method:
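A DNA repair-deficient yeast mutant serves as the test organism; compound-induced growth inhibition is calculated against vehicle-treated cells.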

Assay [2] in a line: NCI Yeast Anticancer Drug Screen. Data for the mec2-1 strain (AID 157). The note with it: S. cerevisiae mec2-1 strain, stronger effect = higher value. In a few lines:
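Vehicle-treated cultures served as reference for growth inhibition of compound-exposed mec2-1 yeast.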

The nature of assay [3]: NCI Yeast Anticancer Drug Screen. Data for the sgs1 mgt1 strain (AID 161).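 Also: 0% = growth of cultures given vehicle only.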 The note with it: S. cerevisiae sgs1 mgt1 strain, stronger effect = higher value. The gist of the method:
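Test agents were incubated with a DNA-repair-mutant yeast strain. Growth was then read and compared against vehicle-treated controls.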

The nature of assay [4]: NCI Yeast Anticancer Drug Screen. Data for the cln2 rad14 strain (AID 165).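 Also: 0% = growth equal to vehicle treated cultures.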 The note with it: S. cerevisiae cln2 rad14 strain, stronger effect = higher value. In a few lines: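 Each compound was tested on cln2 rad14 yeast. Inhibition of growth was calculated against vehicle-exposed controls.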
Assay [5] is described as follows: NCI Yeast Anticancer Drug Screen. Data for the bub3 strain (AID 167). The note with it: S. cerevisiae bub3 mutant strain, stronger effect = higher value. The gist of the method: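 Inhibition values come from growth of compound-treated mutant yeast normalised to vehicle-treated controls.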
Assay [6] in a line: NCI Yeast Anticancer Drug Screen. Data for the mlh1 rad18 strain (AID 175). Conditions: S. cerevisiae mlh1 rad18 strain growth inhibition, stronger effect = higher value. In a few lines:
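Vehicle-treated cultures served as the reference for growth inhibition in a yeast strain carrying DNA damage repair alterations exposed to each compound.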

The mark [7] stands for this setting: at 5.0 µM (retest, dose inferred, filed as 0.5).
The mark [8] stands for this setting: at 50.0 µM (retest, dose inferred, filed as 5.0).

Where “and” joins values, the source holds several entries; their conditions need not be identical. Equal entries are not always repeated. About 79,000 compounds went through this panel and 15% of them were active in at least one assay; those are over-represented in the sample as a whole. Some compounds were tested as several samples or in several runs, with calls that do not always agree. Calls of active or inactive are those of the source. Rule as the data show it: active = growth inhibition above about 70%; inactive = the rest.

For `CCOP(=O)(OCC)C(C)(CC)NC(=O)C(C(F)(F)F)C(F)(F)F` (centres undefined), the growth inhibition in assay [1] (setting [7]) was 21% (inactive); in assay [1] (setting [8]), 21% (inactive); in assay [1] (at 50.0 µM), -5.45% (inactive) and 2.5% (inactive); in assay [2] (setting [7]), 23% (inactive); in assay [2] (setting [8]), 13% (inactive); in assay [2] (at 50.0 µM), -14.8% (inactive) and 4% (inactive). In addition, the growth inhibition in assay [3] (setting [7]) is 16% (inactive); in assay [3] (setting [8]), 13% (inactive); in assay [3] (at 50.0 µM), -8.75% (inactive) and -2.6% (inactive); in assay [4] (setting [7]), 18% (inactive); in assay [4] (setting [8]), 24% (inactive); in assay [4] (at 50.0 µM) it was 5.65% (inactive) and -1.65% (inactive). For the same molecule, the growth inhibition in assay [5] (setting [7]) was 20% (inactive); in assay [5] (setting [8]), 19% (inactive); in assay [5] (at 50.0 µM), -4.95% (inactive) and -8.05% (inactive); in assay [6] (setting [7]) it was 23% (inactive); in assay [6] (setting [8]) it was 18% (inactive); in assay [6] (at 50.0 µM), 8.65% (inactive) and -16.8% (inactive).

Turning to `CCCCCCCCCCCCSC(=NC)NC`, the growth inhibition in assay [1] (setting [7]) was 65% (inactive) and 27% (inactive); in assay [1] (setting [8]), 99% (active) and 98% (active); in assay [1] (at 50.0 µM), 99.5% (active) and 99.4% (active); in assay [2] (setting [7]), 48% (inactive) and 19% (inactive); in assay [2] (setting [8]), 100% (active) and 98% (active); in assay [2] (at 50.0 µM), 99.7% (active) and 99.5% (active). The growth inhibition was 80% (active) and 65% (inactive) in assay [3] (setting [7]); 99% (active) in assay [3] (setting [8]); 99.4% (active) and 99.1% (active) in assay [3] (at 50.0 µM); 4% (inactive) and -9% (inactive) in assay [4] (setting [7]); 99% (active) in assay [4] (setting [8]); 96.2% (active) and 98% (active) in assay [4] (at 50.0 µM). In addition, the growth inhibition in assay [5] (setting [7]) is 91% (active) and 46% (inactive); in assay [5] (setting [8]), 100% (active); in assay [5] (at 50.0 µM) it was 99.5% (active) and 99% (active); in assay [6] (setting [7]), 27% (inactive) and 24% (inactive); in assay [6] (setting [8]) it was 99% (active) and 98% (active); in assay [6] (at 50.0 µM), 99.1% (active) and 98.8% (active).

As for `O=S(=O)(O)c1ccc(NN(c2c(O)ccc3ccccc23)S(=O)(=O)O)cc1`, the growth inhibition is -12% (inactive) in assay [1] (setting [7]); 1% (inactive) in assay [1] (setting [8]); 18.2% (inactive) in assay [1] (at 50.0 µM); -5% (inactive) in assay [2] (setting [7]); -11% (inactive) in assay [2] (setting [8]); -3.1% (inactive) in assay [2] (at 50.0 µM). For the same molecule, the growth inhibition in assay [3] (setting [7]) was -16% (inactive); in assay [3] (setting [8]) it was -12% (inactive); in assay [3] (at 50.0 µM) it was -19.7% (inactive); in assay [4] (setting [7]), -17% (inactive); in assay [4] (setting [8]), -84% (inactive); in assay [4] (at 50.0 µM), 43.9% (inactive). For the same molecule, the growth inhibition in assay [5] (setting [7]) is -9% (inactive); in assay [5] (setting [8]), -10% (inactive); in assay [5] (at 50.0 µM), -29.8% (inactive); in assay [6] (setting [7]) it was -12% (inactive); in assay [6] (setting [8]), -19% (inactive); in assay [6] (at 50.0 µM), 15.1% (inactive).

As for `COc1ccc2[nH]c3c(C)c4ccncc4c(C)c3c2c1`, the growth inhibition in assay [1] (setting [7]) is 95% (active); in assay [1] (setting [8]) it was 99% (active); in assay [1] (at 50.0 µM), 92.6% (active) and 99% (active); in assay [2] (setting [7]), 40% (inactive); in assay [2] (setting [8]), 99% (active); in assay [2] (at 50.0 µM), 93.7% (active) and 99.5% (active). Moreover, the growth inhibition is 39% (inactive) in assay [3] (setting [7]); 99% (active) in assay [3] (setting [8]); 93.2% (active) and 99.4% (active) in assay [3] (at 50.0 µM); 21% (inactive) in assay [4] (setting [7]); 99% (active) in assay [4] (setting [8]); 91.8% (active) and 99% (active) in assay [4] (at 50.0 µM). The growth inhibition in assay [5] (setting [7]) is 30% (inactive); in assay [5] (setting [8]), 99% (active); in assay [5] (at 50.0 µM), 92.7% (active) and 99.3% (active); in assay [6] (setting [7]), 55% (inactive); in assay [6] (setting [8]) it was 99% (active); in assay [6] (at 50.0 µM), 92.8% (active) and 99.4% (active).

As for `[N-]=[N+]=CC(=O)OCC1NC(=O)C(COC(=O)C=[N+]=[N-])NC1=O` (centres undefined), the growth inhibition is 5% (inactive) in assay [1] (setting [7]); -1% (inactive) in assay [1] (setting [8]); -10.3% (inactive) and 80.2% (active) in assay [1] (at 50.0 µM); 2% (inactive) in assay [2] (setting [7]); 6% (inactive) in assay [2] (setting [8]); -20.1% (inactive) and 85.7% (active) in assay [2] (at 50.0 µM). Moreover, the growth inhibition in assay [3] (setting [7]) was -1% (inactive); in assay [3] (setting [8]) it was 3% (inactive); in assay [3] (at 50.0 µM), 12.6% (inactive) and 71.3% (active); in assay [4] (setting [7]), -2% (inactive); in assay [4] (setting [8]), -7% (inactive); in assay [4] (at 50.0 µM) it was 6.1% (inactive) and 76% (active). The growth inhibition in assay [5] (setting [7]) was -1% (inactive); in assay [5] (setting [8]) it was -2% (inactive); in assay [5] (at 50.0 µM) it was 3.8% (inactive) and 85.3% (active); in assay [6] (setting [7]) it was 2% (inactive); in assay [6] (setting [8]), 1% (inactive); in assay [6] (at 50.0 µM) it was 4.15% (inactive) and 86.6% (active).

With `Cc1ccc(C23C=CC(c4ccccc4)(C2)C2C(=O)OC(=O)C23)cc1` (centres undefined), the growth inhibition in assay [1] (setting [7]) was 86% (active); in assay [1] (setting [8]), 96% (active); in assay [1] (at 50.0 µM), 98.5% (active); in assay [2] (setting [7]), 85% (active); in assay [2] (setting [8]), 97% (active); in assay [2] (at 50.0 µM), 98.5% (active). Besides, the growth inhibition in assay [3] (setting [7]) was 81% (active); in assay [3] (setting [8]), 98% (active); in assay [3] (at 50.0 µM), 98.6% (active); in assay [4] (setting [7]) it was 36% (inactive); in assay [4] (setting [8]), 97% (active); in assay [4] (at 50.0 µM), 92.2% (active). The growth inhibition was 85% (active) in assay [5] (setting [7]); 97% (active) in assay [5] (setting [8]); 98.7% (active) in assay [5] (at 50.0 µM); 79% (active) in assay [6] (setting [7]); 97% (active) in assay [6] (setting [8]); 95.8% (active) in assay [6] (at 50.0 µM).

Turning to `NNc1ccc2ccccc2c1`, the growth inhibition was 28% (inactive) in assay [1] (setting [7]); 86% (active) in assay [1] (setting [8]); 97.2% (active) and 22.5% (inactive) in assay [1] (at 50.0 µM); 4% (inactive) in assay [2] (setting [7]); 56% (inactive) in assay [2] (setting [8]); 85.6% (active) and 2.95% (inactive) in assay [2] (at 50.0 µM). Besides, the growth inhibition in assay [3] (setting [7]) was 13% (inactive); in assay [3] (setting [8]), 57% (inactive); in assay [3] (at 50.0 µM) it was 95.5% (active) and 26.1% (inactive); in assay [4] (setting [7]), 16% (inactive); in assay [4] (setting [8]) it was 30% (inactive); in assay [4] (at 50.0 µM), 90.2% (active) and 29.1% (inactive). Further, the growth inhibition in assay [5] (setting [7]) is 16% (inactive); in assay [5] (setting [8]) it was 77% (active); in assay [5] (at 50.0 µM), 91.2% (active) and 21.1% (inactive); in assay [6] (setting [7]) it was 33% (inactive); in assay [6] (setting [8]) it was 91% (active); in assay [6] (at 50.0 µM), 97.2% (active) and 25.7% (inactive).

Consider `CC(NC(=O)/C(C#N)=C/c1ccc2[nH]ccc2c1)c1ccccc1` (centres undefined), for which the growth inhibition in assay [1] (setting [7]) is 0% (inactive); in assay [1] (setting [8]), 94% (active); in assay [1] (at 50.0 µM), 86.2% (active); in assay [2] (setting [7]), 1% (inactive); in assay [2] (setting [8]), 95% (active); in assay [2] (at 50.0 µM), 90% (active). Besides, the growth inhibition is 16% (inactive) in assay [3] (setting [7]); 93% (active) in assay [3] (setting [8]); 88.8% (active) in assay [3] (at 50.0 µM); 7% (inactive) in assay [4] (setting [7]); 91% (active) in assay [4] (setting [8]); 86.5% (active) in assay [4] (at 50.0 µM). Moreover, the growth inhibition in assay [5] (setting [7]) was 3% (inactive); in assay [5] (setting [8]), 94% (active); in assay [5] (at 50.0 µM), 86.2% (active); in assay [6] (setting [7]), -5% (inactive); in assay [6] (setting [8]), 96% (active); in assay [6] (at 50.0 µM), 86.3% (active).
